Screening results from PubChem.
In the library only some 1.3% were active in any assay of this set; here they are far more common.
RN4220 kill – S. aureus RN4220 growth inhibition; OD600, 16 h; inhibition, % (no concentration beside the values); 330,000 tested, 0.33% active; AID 1259311; in the data active = inhibition above about 85%;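 also: plate controls were untreated cells for no effect and reference antibiotic for full effect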
BJeLR viability – kills HRASV12-expressing BJeLR cells; inhibition, % (concentration not given with the values); 300,000 tested, 0.17% active; BJeLR (HRASV12) viability, CellTiter-Glo ATP luminescence, 48 h; in the data active = inhibition above about 50%; inconclusive = no clear call, values can overlap the other calls
PfHsp40 yeast – rescue of PfHsp40-mediated yeast toxicity; S. cerevisiae expressing PfHsp40, growth rescue, ATP luminescence; growth rescue, % at 12.5 µM; 340,000 tested, 0.68% active; in the data active = growth rescue above about 28%, passing the limit was not always enough; inconclusive = no clear call, values can overlap the other calls;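 also: yeast W303a lacking pdr1 and pdr3 grown in galactose medium; growth measured after three days at 30 °C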
SARS 3CLpro inh – SARS-CoV 3CLpro protease inhibition; recombinant SARS-CoV 3CLpro, quenched FRET peptide cleavage; inhibition, % at 6 µM; 290,000 tested, 0.14% active; AID 1706; in the data active = inhibition above about 12%
ugtP null kill – compounds lethal to S. aureus RN4220 ugtP deletion mutant; growth inhibition, % (test concentration not listed); OD600 growth, 16 h; 330,000 tested, 0.54% active; in the data active = growth inhibition above about 68%;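 also: plate controls were untreated wells for no effect and antibiotic for full effect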
Active calls of the source: *; ? = inconclusive; nt = not tested or not shown; ! = repeats disagree.

SMILES	RN4220 kill	BJeLR viability	PfHsp40 yeast	SARS 3CLpro inh	ugtP null kill
O=C(c1ccc(Cl)c(S(=O)(=O)N2CCOCC2)c1)N(Cc1ccco1)Cc1cccs1	-2.0	nt	1.7	nt	0.2
O=C(NNc1ccc([N+](=O)[O-])cc1)c1ccccc1Cl	2.5	5.7	-0.7	3.2	7.0
O=C(N/N=C/c1c(O)n(-c2ccccc2Cl)c(=O)c2ccccc12)C1COc2ccccc2O1 (stereo unspecified)	-2.4	-1.4	4.4	2.3	3.8
CN(C)CCOc1ccc(-c2c(-c3ccccc3)sc3ccccc23)cc1	100.4*	nt	32.7*	nt	100.1*
CCCn1c(N)c(N2CCCCC2)c(=O)n(CC(=O)Nc2ccccc2)c1=O	1.6	-6.8	0.0	-2.0	2.3
COc1ccc(C(C)(C)C)cc1NC(=O)COC(=O)c1ccc([N+](=O)[O-])o1	9.1	0.4	531.6*	-4.2	17.8
COc1ccc(-c2c(-c3ccccc3OC)sc3ccccc23)cc1	-10.5	-6.0	-1.6	-4.8	87.4*
S=C(NCCc1ccccc1)NC1CCCCCC1	0.1	2.6	88.2*	4.0	1.4
O=C(Nc1cc(S(=O)(=O)N2CCCCC2)ccc1Cl)c1ccccc1NS(=O)(=O)c1ccc(F)cc1	29.8	50.7*	-1.5	8.2	38.8
O=Cc1c(Cl)nc2ccccn12	3.5	6.0	-2.1	0.4	2.0
COc1ccc(-c2cc(C(=O)N3CCN(c4ccccc4)CC3)no2)cc1	7.3	-2.8	5.8	4.3	6.7
NS(=O)(=O)c1ccc(-c2ccc(/C=C3\C(=O)Nc4ccccc43)o2)cc1	nt	-4.1	nt	-2.2	nt
O=C(Nc1ccccc1N1CCOCC1)c1cc2c(s1)CCCCC2	7.5	-6.5	73.2*	2.5	-4.0
O=C(/C=C/c1ccccc1)NC(=S)NNC(=O)c1ccco1	8.1	-9.3	35.1*	1.2	-5.8
Fc1ccccc1C=Nn1c(C2CCCCC2)n[nH]c1=S	3.3	nt	nt	nt	-0.5
COc1ccc(CN=C2NC(=O)CC(C(=O)Nc3cc(C)cc(C)c3)S2)cc1 (stereo unspecified)	-7.1	0.8	-1.4	0.8	-0.6
CSC(=S)NN=C(C)c1cccc(C)n1	nt	nt	64.0*	nt	nt
CCN(CC)c1ncn(Cc2c(Cl)cccc2Cl)c2ncnc1-2	5.7	-9.1	1.1	0.7	-7.4
O=C(COC(=O)c1ccc([N+](=O)[O-])o1)NC1CCCc2ccccc21 (stereo unspecified)	5.3	nt	261.5*	nt	2.8
S=C1NC[C@H](Cc2ccccc2)N1CCCCC1CCCCC1	nt	4.6	63.6*	2.6	nt
Cc1ccc(NC(=O)CSc2ccc(-c3ccccn3)nn2)cc1F	0.9	0.2	0.9	1.1	1.5
COc1ccc2cc(C#N)c(SCC(=O)N3CC(=O)Nc4ccccc43)nc2c1	2.5	28.2	2.0	3.1	10.6
CCOC(=O)Cc1csc(NC(=O)c2cc(C)on2)n1	0.6	-5.4	-1.4	-1.4	0.2
O=C(CCN1C(=O)C2C3C=CC(C4CC34)C2C1=O)Oc1ccc(Br)cc1 (stereo unspecified)	2.9	-9.0	-1.2	2.0	-5.4
O=C(CN1C(=O)NC2(CCCC2)C1=O)N1CCCSC1=Nc1ccccc1	2.1	nt	0.9	nt	4.9
SMILES	RN4220 kill	BJeLR viability	PfHsp40 yeast	SARS 3CLpro inh	ugtP null kill
Cc1ccc(NS(=O)(=O)c2ccc(NC(=O)C(C)Sc3ccc(Cl)cc3)cc2)c(C)c1 (stereo unspecified)	-9.6	-5.1	93.3*	7.1	-26.7
Cc1cc(C)n(N=Cc2cc([N+](=O)[O-])ccc2O)c(=O)c1	88.9*	nt	nt	nt	76.2
COc1ccc(C(=O)NN(C)c2nc(C(F)(F)F)nc3ccccc23)cc1	-3.8	60.2*	1.1	2.1	3.3
O=C(/C=C/c1cccc([N+](=O)[O-])c1)NC1CC2CCC1C2 (stereo unspecified)	5.6	3.8	50.7*	-1.2	9.9
O=C(Nc1ccc(Cl)c([N+](=O)[O-])c1)C(Sc1ccccc1)c1ccccc1 (stereo unspecified)	85.9*	9.2	?	6.7	99.2*
Cc1nn(-c2ccc3ccccc3c2)c(=O)c2ccccc12	-2.2	2.1	-1.2	1.9	15.1
O=C(Nc1ccc(N2CCOCC2)cc1)c1ccc([N+](=O)[O-])o1	16.5	-11.4	9.1	-1.8	83.9
CC(=O)N(C1=C(Cl)C(=O)c2ccccc2C1=O)C1CCCCC1	16.9	32.6	146.7*	-0.1	20.8
CC(C)=CCCC1(C)C=Cc2c(c(C)cc3c2[nH]c2cc(O)ccc23)O1 (stereo unspecified)	89.9	-5.3	?	nt	100.6*
COCc1ccc(-c2c(-c3cccc(OC)c3)sc3ccc(OC)cc23)cc1	-2.6	nt	0.3	nt	33.2
CN1CCN(c2cc(-c3cc(O)c4ncccc4c3)ccn2)CC1	2.5	nt	-1.3	nt	-5.6
CC(=O)O[C@H]1CC[C@@]2(C)C(=CC[C@@H]3[C@@H]2CC[C@]2(C)C(=O)CC[C@@H]32)C1	nt	nt	4.0	nt	nt
CCc1ccccc1NC(=O)N[C@H](C(=O)O)C(C)C	nt	9.3	-0.5	5.9	nt
Clc1nc2ccccc2nc1-c1ccccc1	9.0	5.2	-0.1	-1.5	-1.2
O=C(N/N=C/c1ccccn1)c1sc2ccccc2c1Cl	nt	3.3	198.9*	8.4	nt
COC(=O)C[C@H](NC(=O)Cn1cnc(C(=O)Nc2ccc(C)c(C)c2)n1)C(=O)OC	5.4	nt	-0.2	nt	5.1
N#Cc1nc(-c2ccc(Cl)cc2)oc1NCCc1ccccn1	-4.7	-2.4	67.5*	1.5	7.1
CCCCCc1ccc(-c2cn(Cc3ccc([N+](=O)[O-])cc3)nn2)cc1	nt	3.1	0.3	-2.2	nt
CCOP(=O)(OCC)C(NC(=O)CN1C(=O)c2ccccc2S1(=O)=O)C(Cl)(Cl)Cl (stereo unspecified)	-0.4	-2.5	-0.4	-1.2	7.3
COc1ccccc1-c1oc2ccccc2c1-c1ccc2cc[nH]c2c1	-18.3	nt	4.1	nt	62.0
COc1ccc(/C=C/C(=O)NC2CC3CCC2C3)cc1 (stereo unspecified)	2.5	0.9	-0.9	-2.6	7.2
COc1c(CC=C(C)C)c(O)cc2oc(=O)c3c4ccc(O)cc4oc3c12	14.6	-8.3	nt	nt	-3.0
CC(O)Cn1c(N2CCCC2)nc2c1c(=O)[nH]c(=O)n2C (stereo unspecified)	-2.7	3.0	0.1	-1.1	8.3
CCCCCCCC#Cc1ccccc1C=NS(=O)c1ccc(C)cc1 (stereo unspecified)	-2.4	nt	nt	nt	98.5*
CC1CCN(C(=O)CN(c2ccccc2)S(=O)(=O)N(C)C)CC1	4.7	-3.9	0.3	0.4	3.7
SMILES	RN4220 kill	BJeLR viability	PfHsp40 yeast	SARS 3CLpro inh	ugtP null kill
Cc1ccc(/C=C2\C(=O)Nc3ccccc32)o1	59.6	nt	0.3	-0.5	100.3*
Cc1nn(CCC#N)c2nc(-c3ccccc3)cc(C(F)(F)F)c12	5.0	-2.4	0.8	1.8	5.2
CCCCCCc1cc2cc(-c3nnc(-c4ccccc4O)o3)c(=O)oc2cc1O	66.8	23.1	1.3	6.8	97.4*
Fc1ccc(CON=CC2=C(Cl)c3ccccc3CC2)cc1	10.3	nt	nt	nt	99.0*
O=C(NNc1ccc([N+](=O)[O-])cc1)c1ccccc1F	1.9	nt	32.0*	2.5	-7.5
CC(C)OC(=O)c1cccc(NC(=O)c2ccccc2)c1	15.0	3.3	3.2	1.3	-3.2
